Screens as filed in PubChem.
This is a sample that favours compounds with a hit; in the whole collection about 1.9% have one here.
EP2 modulator: modulates human prostaglandin E2 receptor EP2 signaling; induction, % at 25 µM; 260,000 compounds, 0.83% hits; AID 940; EP2-expressing cells, cAMP HTRF FRET, PGE2 co-stimulation; P43116;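 active = compounds whose cAMP rise, as percent of the full-agonist control response, exceeds 60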;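 also: rat C6 glioma line stably carrying human EP2 under a CMV promoter; the protocol text gives 20 µM as final concentration; 100% = response of wells given 1 µM PGE2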
Target sequence (P43116 whole entry, looked up): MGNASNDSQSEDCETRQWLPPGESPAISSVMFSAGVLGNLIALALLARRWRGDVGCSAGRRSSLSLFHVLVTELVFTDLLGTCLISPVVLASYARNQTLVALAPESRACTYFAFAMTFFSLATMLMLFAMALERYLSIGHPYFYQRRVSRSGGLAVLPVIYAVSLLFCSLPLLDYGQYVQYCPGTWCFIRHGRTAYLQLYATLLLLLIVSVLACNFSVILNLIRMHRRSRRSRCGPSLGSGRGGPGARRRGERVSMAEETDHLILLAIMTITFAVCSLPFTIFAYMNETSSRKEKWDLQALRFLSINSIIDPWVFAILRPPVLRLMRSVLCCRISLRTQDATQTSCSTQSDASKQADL
S1P4 antagonist: human S1P4 receptor antagonism; inhibition, % at 4.98 µM; O95977; AID 1510; 220,000 compounds, 0.26% hits; S1P4-expressing cells, antagonist mode, reporter read-out; in the data active = inhibition above about 29%;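 also: 0% = wells stimulated with agonist and 100% = vehicle wells without agonist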
S1P3 antagonist: antagonists of human S1P3 receptor. Q99500. CHO S1P3 NFAT-BLA reporter, FRET fluorescence, antagonist mode. inhibition, % at 4.98 µM. 170,000 compounds, 0.27% hits;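 active = inhibition above the plate cutoff, the mean inhibition of test wells on that plate plus 3 SD, cut at about 28% in these data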;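 also: cells challenged with S1P at its EC80 of 0.8 µM; blue over green emission ratio from cleaved BLA substrate after 4 h stimulation; 0% = S1P-stimulated wells and 100% = unstimulated DMSO-only wells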
S1P4 ag: activates the human S1P4 receptor | O95977 | S1P4-expressing cell line, agonist reporter assay | activation, % at 4.98 µM | 220,000 compounds, 0.35% hits | AID 1509; in the data active = activation above about 11%;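 also: 0% = DMSO vehicle and 100% = reference agonist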
EP2 antag: blocks the human prostaglandin E2 receptor EP2. C6 glioma cells expressing human EP2, cAMP TR-FRET; cells stimulated with saturating PGE2. inhibition, % at 25 µM. 260,000 compounds, 0.52% hits. P43116;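 active = percent inhibition above 40 after rounding to a whole number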;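 also: rat C6 glioma host cells with rolipram phosphodiesterase inhibitor present; the protocol text gives 20 µM as final concentration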
Starred values were filed as active, the others as inactive; . = no result given; ! = not confirmed by another sample.

SMILES | EP2 modulator | S1P4 antagonist | S1P3 antagonist | S1P4 ag | EP2 antag
CCn1c(C)cc2cc(NC(=O)c3c(-c4ccncc4)noc3C)ccc21 | -61 | . | . | . | 5
N#Cc1cc2cc3c(cc2nc1SCC(=O)NCCc1ccccc1)OCCO3 | 73* | . | . | . | 38
O=C(Oc1ccccc1OC(=O)N1CCOCC1)N1CCOCC1 | 27 | -10 | -3 | -2 | .
COCc1ccc(OC)c(CN2CC(CN3CCOCC3)c3ccccc32)c1 (centres undefined) | -7 | . | . | . | 2
Cc1ccc(CN(CCCn2ccnc2)Cc2cc(F)cc(F)c2)o1 | 25 | . | . | . | 4
NCCC1([N+](=O)[O-])CCNCC1 | 8 | . | . | . | 50*
CCN1CCc2c(sc(NC(=O)Nc3ccc(Cl)c(Cl)c3)c2C(N)=O)C1 | 2 | -7 | 29* | 0 | 6
O=C(c1cc2sccc2n1Cc1ccccc1)N1CCc2ccccc21 | 64* | -8 | -4 | -1 | 8
CCn1c(SCC(=O)Nc2cc(C)on2)nc2sc3c(c2c1=O)CCCC3 | 9 | -6 | -10 | 0 | .
Cc1ncc([N+](=O)[O-])n1CC(=O)NCc1ccccc1 | 25 | -9 | . | 0 | 4
OC1(C(O)(c2ccc(-c3ccccc3)cc2)c2ccc(-c3ccccc3)cc2)CCCCC1 | 25 | . | . | . | 43*
C1=CCC(CN(CCCn2ccnc2)Cc2cccnc2)CC1 (centres undefined) | 24 | . | . | . | 6
CCCCSc1nc(C)nc2c1c(=O)n(C)c(=O)n2C | 63* | -4 | . | -1 | 10
COc1cc(O)c(CC=C(C)C)c(O)c1C(=O)CCc1ccc(O)cc1 | -4 | . | . | . | 76*
CC1(C)Cc2nc3sc4c(SCC(=O)NCc5ccccc5)ncnc4c3cc2CO1 | 63* | -3 | . | 1 | 24
COc1ccc(NC(=S)Nc2ccc3nc(C)c(C)nc3c2)cc1 | -30 | -3 | . | 0 | 10
CC(C)COC(=O)C(C)Nc1n[nH]c(=S)[nH]c1=O (centres undefined) | -25 | 5 | -9 | 0 | 47*
COc1ccc(C(=O)CSc2nc3c(C)c(C)ccc3cc2C#N)cc1OC | 33 | . | . | . | 50*
O=C(O)c1ccccc1-c1ccccc1C(=O)Nc1ccc2c(c1)Cc1cc(F)ccc1-2 | 7 | . | . | . | 43*
CC(C)NC[C@H](O)c1ccc(O)c(O)c1 | 76*! | . | . | . | 11
O=C1/C(=C/c2cccc3ccccc23)CCCc2ccccc21 | 61* | -22 | . | 0 | .
CC(C)C(=O)Nc1ccc(C(=O)Nc2ccc(S(=O)(=O)Nc3ncccn3)cc2)cc1 | 23 | . | . | . | 5
N#CC1(Nc2ccc(-c3ccc(NC4(C#N)CCCC4)cc3)cc2)CCCC1 | -19 | . | . | . | 55*
COc1cc(/C=C/C(=O)OCc2c(C)noc2C)ccc1OC(F)F | -4 | -14 | 15 | 2 | 83*
CC(C)C[C@H](N)c1nnc(S(=O)(=O)Cc2cccc(F)c2)o1 | -1 | -7 | -26 | 1 | 16
SMILES | EP2 modulator | S1P4 antagonist | S1P3 antagonist | S1P4 ag | EP2 antag
Cc1ccc(C)n1-c1cc([N+](=O)[O-])ccc1-n1ccnc1 | 9 | 8 | -5 | 1 | 7
CCc1ccc2c(c1)/C(=N/N(C)C(=S)NC)C(=O)N2 | 0 | -1 | . | 0 | .
Cc1cc(N/N=C/c2ccccc2O)nc(-c2ccccc2O)n1 | -57 | 4 | 0 | 2 | 60*
COC(=O)c1cc2sccc2n1Cc1ccc(C)cc1 | 64* | 0 | . | 1 | 4
N#CC(c1ccccc1)c1ccc(C(=O)c2ccc(F)cc2)cc1 (centres undefined) | 62* | 2 | . | -5 | -1
CCC(CC)C(=O)N1CCC(c2nc3c(nnn3Cc3ccc(Cl)cc3Cl)c(=O)[nH]2)CC1 | -5 | . | . | . | 13
O=c1[nH]c2cc3c(cc2cc1C(c1nnnn1C1CCCC1)N1CCCCCC1)OCCO3 (centres undefined) | 81* | . | . | . | 22
CCCc1c(-c2ccc(O)cc2)nn(-c2ccc(O)cc2)c1-c1ccc(O)cc1 | -22 | . | . | . | 100*
CCC(=O)NC(C)C(c1cccs1)N1CCN(c2ccccc2)CC1 (centres undefined) | 8 | -5 | -20 | -3 | 6
COc1ccc2c(c1)CN([C@H](C)[C@@H]1CC[C@@H]3[C@H]4CC[C@H]5C[C@@H](O)CC[C@]5(C)[C@@H]4CC[C@]31C)CO2 | -25 | . | . | . | 61*
CCc1ccccc1NC(=O)CSc1nnc(-c2ccco2)n1CC | -11 | . | . | . | 5
O=C(COC(=O)[C@H](Cc1ccccc1)NC(=O)c1ccco1)NC(c1ccccc1)c1ccccc1 | 62* | 3 | . | -1 | 11
Cn1c2ccccc2c(=O)c2c(=O)n(Cc3ccco3)c(-c3ccc(C(C)(C)C)cc3)nc21 | 65* | -9 | -3 | 1 | 10
Cc1cc2n(n1)C(c1ccccc1)Nc1ccccc1-2 (centres undefined) | 64*! | -14 | -10 | -3 | 8
COc1ccc2c(c1)cc(C)c1nn(CC(=O)N3CCC(C)CC3)c(=O)n12 | -33 | . | . | . | 5
COCCn1nnnc1CN(Cc1ccc(OC)cc1)Cc1cc2c(C)cc(C)cc2[nH]c1=O | -12 | . | . | . | 10
CC(C)(C)N1C(=O)Cc2c1nc(N)c1c(N)nc(N3CCCCC3CO)c(C#N)c21 (centres undefined) | -29 | -17 | 43 | 0 | 44*
O=C(O)c1cc2c(cc1S(=O)(=O)O)[C@@H]1[C@@H]([C@H]3[C@H]2[C@]2(Cl)C(Cl)=C(Cl)[C@@]3(Cl)C2(Cl)Cl)[C@]2(Cl)C(Cl)=C(Cl)[C@@]1(Cl)C2(Cl)Cl | 73* | . | . | . | 45*
CSc1nc(C)cc(Nc2ccc(O)c(CN3CCCCC3)c2)n1 | -1 | . | . | . | 45*
c1ccc2sc(SCN(C3CCCCC3)C3CCCCC3)nc2c1 | 21 | . | . | . | 43*
O=[N+]([O-])c1cccc(/C=C/c2nc3ccc([N+](=O)[O-])cc3[nH]2)c1 | -46 | 6 | . | -1 | 44*
CCOC(=O)c1[nH]c2ccccc2c1NC(=O)CC | -1 | -11 | 55* | 0 | 12
CC1CCN(c2nnc(-c3ccccc3)c3ccccc23)CC1 | 65* | -24 | -3 | 1 | 13
Cc1ccc2cccc(NC(=S)NC(=O)c3cccnc3)c2n1 | -33 | . | . | . | 33
O=C(Nc1ccc2c(c1)OCO2)N1CCOCC1 | 5 | -20 | -5 | 1 | 7
SMILES | EP2 modulator | S1P4 antagonist | S1P3 antagonist | S1P4 ag | EP2 antag
O=c1ccc2cc3c4c(c2o1)CCCN4CCC3 | -51 | -6 | -9 | 2 | 7
CC1(C)N=C(N)N=C(N)N1c1cccc(CSc2ccccc2)c1 | 20 | . | . | . | 52*
C/C=C(\C)C(=O)OC1[C@@H]2C=C3C(CC[C@]4(C)C3CC(=O)O[C@H]4c3ccoc3)C(C)(C2=O)[C@@H](C(O)C(=O)OC)C1(C)C (some centres undefined) | 2 | . | . | . | 10
Cc1cc2cc3c(cc2nc1SCC(=O)N1CCCC(C)C1)OCCO3 (centres undefined) | 12 | . | . | . | 15
COc1cccc(-c2nc(N3CCC(C)CC3)c3ccccc3n2)c1O | 56 | -4 | . | 1 | 19
COCCCn1c(=N)c(C(=O)OC)cc2c(=O)n3cc(C)ccc3nc21 | 23 | . | . | . | 11
O=C(Nc1ccc(N2CCN(C(=O)c3cccs3)CC2)cc1)c1ccc2c(c1)OCO2 | -33 | . | . | . | 8
CCOCCCn1c(SCC(=O)NCc2ccccc2)nc2ccccc2c1=O | -7 | . | . | . | 14
O=C(c1ccccc1)N1C(=O)C(c2ccccc2)Oc2ccccc21 (centres undefined) | 81* | -8 | 12 | 3 | 11
